Experimental data taken from PubChem BioAssay (NCATS).
Where “and” joins values, the source holds several entries; their conditions need not be identical. Equal values may be shown once. Records with an inconclusive call do not appear. Entries that show only a call come without a potency. Some structures have more than one record in an assay (separate samples or runs), and their calls can disagree. Calls of active or inactive are those of the source. Calls follow the shape of the dose curve; as a rule, active = well fitted curve in the direction sought with a large enough effect; inconclusive = small, poorly fitted or top-dose-only effect, or another doubt; inactive = no such curve, though single readings can be large; an effect the other way counts as inactive or inconclusive.

Assay: P-glycoprotein substrates identified in KB-8-5-11 adenocarcinoma cell line, qHTS therapeutic library screen (AID 1346987); also: nearly all actives have a fitted effect of over 65% in size
Conditions: KB-8-5-11 (P-gp overexpressing) viability, CellTiter-Glo, 72 h; series mostly up to 44.5 µM
In short: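 P-gp-mediated resistance screen: KB-8-5-11 cells treated 72 h with compounds in dose-response. CellTiter-Glo viability.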
Potency is read from the fitted curve at half-maximal effect.

SMILES	Potency
CC(C)c1onc(-c2c(Cl)cccc2Cl)c1COc1ccc(C=Cc2cccc(C(=O)O)c2)c(Cl)c1	inactive
COc1ccc(CCN(C)CCCOc2ccc(S(=O)(=O)c3[nH]c4ccccc4c3C(C)C)cc2)cc1OC	inactive
COc1cc2c(cc1OC)[C@@H]1Cc3ccc(OC)c(OC)c3CN1CC2	inactive
O=S(=O)(O)c1ccc2cc(N=Nc3cc(S(=O)(=O)O)c4cccnc4c3O)ccc2c1	inactive
CC(=O)N1CCN(c2ccc(OCc3nn(C)c(C)c3-c3cccc4c(CCCOc5cc(C)c(Cl)c(C)c5)c(C(=O)O)n(Cc5cccnc5)c34)cc2)CC1	inactive
C[C@]12CC[C@@H]3c4ccc(O)cc4CC[C@H]3[C@H]1[C@@H](O)[C@@H](O)[C@H]2O	inactive
CCN1CCN(c2ccc(Nc3cc(N(C)C(=O)Nc4c(Cl)c(OC)cc(OC)c4Cl)ncn3)cc2)CC1	inactive and 16.4 µM (active)
CC1C(=O)OC2C(O)C34C5CC(C(C)(C)C)C36C(OC(=O)C6O)OC4(C(=O)O5)C12O (stereo not drawn)	inactive
COc1nc(C)cnc1NS(=O)(=O)c1cccnc1-c1ccc(-c2nnco2)cc1	inactive
CN[C@@H]1[C@@H](O)[C@@H](O[C@@H]2[C@@H](O)[C@H](O[C@H]3O[C@H](CN)[C@@H](O)[C@H](O)[C@@H]3O)[C@@H](N)C[C@@H]2NC(=O)[C@@H](O)CN)OC[C@]1(C)O	inactive
COc1ccc(-c2cc(=O)c3c(O)cc(O[C@@H]4O[C@H](CO[C@@H]5O[C@@H](C)[C@H](O)[C@@H](O)[C@@H]5O)[C@@H](O)[C@H](O)[C@@H]4O)cc3o2)cc1O	inactive
Cc1c(C(=O)Nc2ccc(N3C[C@@H](C)O[C@@H](C)C3)nc2)cccc1-c1ccc(OC(F)(F)F)cc1	inactive
CC1(C)OC2CC3C4CC(F)C5=CC(=O)C=CC5(C)C4C(O)CC3(C)[C@]2(C(=O)CO)O1 (stereo partly drawn)	inactive
CC1(C)CC(=O)c2c(C(F)(F)F)nn(-c3ccc(C(N)=O)c(NC4CCC(O)CC4)c3)c2C1 (stereo not drawn)	418 nM (active)
Cc1ccccc1C(C(=O)NC1CCCCC1)N(C(=O)CNc1ccc(C#N)cc1)c1cccc(F)c1 (stereo not drawn)	inactive
CN1c2ccccc2C(=O)N2CCc3c([nH]c4ccccc34)C21 (stereo not drawn)	inactive and 1.84 µM (active)
Cn1cc(-c2ccc3nnc(Sc4ccc5ncccc5c4)n3n2)cn1	inactive
CCCCCCCCCCCCCCCC(=O)O[C@H]1[C@@H](O)[C@@H](O)[C@@H]([C@H](NC(=O)[C@@H]2C[C@@H](CCC)CN2C)[C@H](C)Cl)O[C@@H]1SC	inactive
COc1cc(Cl)cn2c(-c3cccc(NC4CNC4)n3)cnc12	inactive
CC(C)(C)c1[nH]cnc1C=c1[nH]c(=O)c(=Cc2ccccc2)[nH]c1=O	2.4 nM (active)
Cc1nc(C(=O)NCC(=O)O)c(O)c2ccc(Oc3ccccc3)cc12	inactive
C[C@@]1(c2cc(-c3cncnc3)c(F)cc2F)CCSC(N)=N1	inactive

Assay: NS1 protein of Zika virus - qHTS assay to identify small molecule inhibitors in human HEK 293 cells (AID 1347053); also: nearly all actives have a fitted effect of over 55% in size
Conditions: HEK293 ZIKV MR766 infection, NS1 TR-FRET, 24 h; series mostly up to 46.1 µM
In short: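 Inhibition of NS1 expression was scored in HEK 293 cells given compound 1 h ahead of MR766 virus (MOI = 0.5). Following 24 h at 37 C, two anti-NS1 antibodies generated a TR-FRET signal, scaled between uninfected and infected controls.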

SMILES	Potency
C[C@@H](N)c1ccc(C(=O)Nc2ccnc3[nH]ccc23)cc1	inactive
NCC1CCC(C(=O)O)CC1 (stereo not drawn)	inactive
CC(C)c1c(C(=O)Nc2ccccc2)c(-c2ccccc2)c(-c2ccc(F)cc2)n1CC[C@H](O)C[C@@H](O)CC(=O)O	inactive
Cc1cnc(Nc2cccc(CN3CCOCC3)c2)nc1Nc1cccc(S(=O)(=O)NC(C)(C)C)c1	inactive
Nc1ccc(-c2ccc3ncc4ccc(=O)n(-c5cccc(C(F)(F)F)c5)c4c3c2)cn1	41.8 nM (active)
COc1c(C)c2c(c(O)c1CC=C(C)CCC(=O)O)C(=O)OC2	526 nM (active)
O=C(Nc1ccc(OC(F)(F)F)cc1)c1sccc1NCc1ccnc2ccccc12	inactive
CCOc1ccccc1N=Nc1c(C)[nH]n(-c2nc(-c3ccccc3)cs2)c1=O	inactive
CN1CC(=O)NC1=NC(=O)Nc1cccc(Cl)c1	inactive
Cc1nc2c([nH]1)CCN(C(=O)c1ccc(NC(=O)c3ccccc3-c3ccccc3)cc1)c1ccccc1-2	inactive
C=CC[N+]1([C@H]2C[C@H]3[C@@H]4CC[C@H]5C[C@H](O)[C@@H](N6CCOCC6)C[C@]5(C)[C@@H]4CC[C@]3(C)[C@H]2OC(C)=O)CCCC1	inactive
C[C@@H](O)[C@H]1C(=O)N2C(C(=O)OCOC(=O)C(C)(C)C)=C(SC3CN(C4=NCCS4)C3)[C@H](C)[C@H]12	inactive
CNc1nc(Nc2ccc(C(=O)N3CCOCC3)cc2OC)ncc1Cl	inactive
COc1cc2c(cc1OC)CC(=O)N(CCCN(C)C[C@H]1Cc3cc(OC)c(OC)cc31)CC2	inactive
CC(C)c1onc(-c2c(Cl)cccc2Cl)c1COc1ccc(C=Cc2cccc(C(=O)O)c2)c(Cl)c1	inactive
COc1ccc(CCN(C)CCCOc2ccc(S(=O)(=O)c3[nH]c4ccccc4c3C(C)C)cc2)cc1OC	inactive
COc1cc2c(cc1OC)[C@@H]1Cc3ccc(OC)c(OC)c3CN1CC2	inactive
O=S(=O)(O)c1ccc2cc(N=Nc3cc(S(=O)(=O)O)c4cccnc4c3O)ccc2c1	inactive

SMILES	Potency
CC(=O)N1CCN(c2ccc(OCc3nn(C)c(C)c3-c3cccc4c(CCCOc5cc(C)c(Cl)c(C)c5)c(C(=O)O)n(Cc5cccnc5)c34)cc2)CC1	inactive
C[C@]12CC[C@@H]3c4ccc(O)cc4CC[C@H]3[C@H]1[C@@H](O)[C@@H](O)[C@H]2O	inactive
CCN1CCN(c2ccc(Nc3cc(N(C)C(=O)Nc4c(Cl)c(OC)cc(OC)c4Cl)ncn3)cc2)CC1	inactive
CC1C(=O)OC2C(O)C34C5CC(C(C)(C)C)C36C(OC(=O)C6O)OC4(C(=O)O5)C12O (stereo not drawn)	inactive
COc1nc(C)cnc1NS(=O)(=O)c1cccnc1-c1ccc(-c2nnco2)cc1	inactive
CN[C@@H]1[C@@H](O)[C@@H](O[C@@H]2[C@@H](O)[C@H](O[C@H]3O[C@H](CN)[C@@H](O)[C@H](O)[C@@H]3O)[C@@H](N)C[C@@H]2NC(=O)[C@@H](O)CN)OC[C@]1(C)O	inactive
COc1ccc(-c2cc(=O)c3c(O)cc(O[C@@H]4O[C@H](CO[C@@H]5O[C@@H](C)[C@H](O)[C@@H](O)[C@@H]5O)[C@@H](O)[C@H](O)[C@@H]4O)cc3o2)cc1O	inactive
Cc1c(C(=O)Nc2ccc(N3C[C@@H](C)O[C@@H](C)C3)nc2)cccc1-c1ccc(OC(F)(F)F)cc1	inactive
CC1(C)OC2CC3C4CC(F)C5=CC(=O)C=CC5(C)C4C(O)CC3(C)[C@]2(C(=O)CO)O1 (stereo partly drawn)	inactive
CC1(C)CC(=O)c2c(C(F)(F)F)nn(-c3ccc(C(N)=O)c(NC4CCC(O)CC4)c3)c2C1 (stereo not drawn)	23500 nM (active)
Cc1ccccc1C(C(=O)NC1CCCCC1)N(C(=O)CNc1ccc(C#N)cc1)c1cccc(F)c1 (stereo not drawn)	inactive
CN1c2ccccc2C(=O)N2CCc3c([nH]c4ccccc34)C21 (stereo not drawn)	inactive
Cn1cc(-c2ccc3nnc(Sc4ccc5ncccc5c4)n3n2)cn1	inactive
CCCCCCCCCCCCCCCC(=O)O[C@H]1[C@@H](O)[C@@H](O)[C@@H]([C@H](NC(=O)[C@@H]2C[C@@H](CCC)CN2C)[C@H](C)Cl)O[C@@H]1SC	inactive
COc1cc(Cl)cn2c(-c3cccc(NC4CNC4)n3)cnc12	inactive
CC(C)(C)c1[nH]cnc1C=c1[nH]c(=O)c(=Cc2ccccc2)[nH]c1=O	3 nM (active)
Cc1nc(C(=O)NCC(=O)O)c(O)c2ccc(Oc3ccccc3)cc12	inactive
C[C@@]1(c2cc(-c3cncnc3)c(F)cc2F)CCSC(N)=N1	inactive
